# From the supplement of paper PMC8728848
# The entries come from a sample that favours the strongest signals as a whole.
# B1: CTLY 1 (Homo sapiens), Q6ZS10 (protein)
# chain: AITCPEGWLPFEGKCYYFSPSTKSWDEARMFCQENYSHLVIINSFAEHNFVAKAHGSPRVYWLGLNDRAQEGDWRWLDGSPVTLSFWEPEEPNNIHDEDCATMNKGGTWNDLSCYKTTYWICERKGLNDIFEAQKIEWHE
# Tests used:
# Test in all cases: glycan array binding signal (z-score within array); higher = stronger binding
# Details in all cases: glycan notation: IUPAC condensed, linker removed
# [1] = biological target: Fuc(a1-2)Gal(b1-3)GalNAc(a1-3)[Fuc(a1-2)]Gal(b1-4)GlcNAc
# In short: (§1)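 The binding signal is a Z-score computed within each array. Data were drawn from 3228 arrays in the Consortium for Functional Glycomics database, restricted to those with a known protein sequence. Scores were averaged over arrays of the same protein sequence at different concentrations or buffers, and over linkers, and negative values can be taken as non-binding.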
# [2] = biological target: Fuc(a1-2)Gal(b1-3)GlcNAc(b1-3)Gal(b1-4)Glc
# In short: as §1
# [3] = biological target: Fuc(a1-2)Gal(b1-3)GlcNAc(b1-3)[Fuc(a1-3)[Gal(b1-4)]GlcNAc(b1-6)]Gal(b1-4)Glc
# In short: as §1
# [4] = biological target: Fuc(a1-2)Gal(b1-4)[Fuc(a1-3)]GlcNAc(b1-3)Gal(b1-4)[Fuc(a1-3)]GlcNAc(b1-3)Gal(b1-4)[Fuc(a1-3)]GlcNAc
# In short: as §1
# [5] = biological target: Fuc(a1-2)[Gal(a1-3)]Gal(b1-4)GlcNAc(b1-2)Man(a1-3)[Fuc(a1-2)[Gal(a1-3)]Gal(b1-4)GlcNAc(b1-2)Man(a1-6)]Man(b1-4)GlcNAc(b1-4)GlcNAc
# In short: as §1
# [6] = biological target: Fuc(a1-2)[Gal(a1-3)]Gal(b1-4)[Fuc(a1-3)]GlcNAc
# In short: as §1
# [7] = biological target: Fuc(a1-2)[GalNAc(a1-3)]Gal(b1-4)[Fuc(a1-3)]GlcNAc
# In short: as §1
# [8] = biological target: Fuc(a1-3)[Gal(b1-4)]GlcNAc(b1-4)Gal(b1-4)[Fuc(a1-3)]GlcNAc
# In short: as §1
# [9] = biological target: Fuc(a1-3)[Gal(b1-4)]GlcNAc(b1-6)[Gal(b1-3)GlcNAc(b1-3)]Gal(b1-4)Glc
# In short: as §1
# [10] = biological target: Fuc(a1-3)[GalNAc(b1-4)]GlcNAc
# In short: as §1
# [11] = biological target: Fuc(a1-4)GlcNAc
# In short: as §1
# [12] = biological target: Gal(b1-4)Glc6S
# In short: as §1
# [13] = biological target: Gal(b1-4)GlcNAc(b1-2)Man(a1-3)[Gal(b1-4)GlcNAc(b1-2)Man(a1-6)]Man(b1-4)GlcNAc(b1-4)GlcNAc
# In short: as §1
# [14] = biological target: Gal(b1-4)GlcNAc(b1-2)Man(a1-6)Man(b1-4)GlcNAc(b1-4)GlcNAc
# In short: as §1
# [15] = biological target: Gal(b1-4)GlcNAc(b1-3)[Gal(b1-4)GlcNAc(b1-6)]GalNAc
# In short: as §1
# [16] = biological target: Gal(b1-4)GlcNAc(b1-6)GalNAc
# In short: as §1
# [17] = biological target: Gal3S(b1-3)[Fuc(a1-4)]GlcNAc
# In short: as §1
# [18] = biological target: GalNAc(b1-3)Gal(a1-4)Gal(b1-4)GlcNAc
# In short: as §1
# [19] = biological target: Glc(b1-4)Glc
# In short: as §1
# [20] = biological target: GlcNAc(b1-3)Gal(b1-4)GlcNAc
# In short: as §1
# [21] = biological target: GlcNAc(b1-3)[GlcNAc(b1-6)]GalNAc
# In short: as §1
# [22] = biological target: GlcNAc(b1-4)Gal(b1-4)GlcNAc
# In short: as §1
# [23] = biological target: GlcNAc(b1-4)[GlcNAc(b1-6)]GalNAc
# In short: as §1
# [24] = biological target: Kdn(a2-6)Gal(b1-4)GlcNAc
# In short: as §1
# [25] = biological target: Man(a1-2)Man(a1-2)Man(a1-3)Man
# In short: as §1
# [26] = biological target: Man(a1-2)Man(a1-2)Man(a1-6)[Man(a1-3)]Man
# In short: as §1
# [27] = biological target: Man(a1-2)Man(a1-3)Man
# In short: as §1
# [28] = biological target: Man(a1-2)Man(a1-3)[Man(a1-2)Man(a1-6)]Man
# In short: as §1
# [29] = biological target: Man(a1-2)Man(a1-3)[Man(a1-2)Man(a1-6)]Man(a1-6)[Man(a1-2)Man(a1-2)Man(a1-3)]Man
# In short: as §1
# [30] = biological target: Man(a1-2)Man(a1-6)[Man(a1-3)]Man(a1-6)[Man(a1-2)Man(a1-2)Man(a1-3)]Man
# In short: as §1
binder,measurement,setting,value
B1,glycan array binding signal (z-score),[1],-0.207
same,glycan array binding signal (z-score),[2],-0.241
same,glycan array binding signal (z-score),[3],-0.239
same,glycan array binding signal (z-score),[4],4.81
same,glycan array binding signal (z-score),[5],-0.174
same,glycan array binding signal (z-score),[6],-0.207
same,glycan array binding signal (z-score),[7],5.5
same,glycan array binding signal (z-score),[8],0.526
same,glycan array binding signal (z-score),[9],-0.219
same,glycan array binding signal (z-score),[10],-0.188
same,glycan array binding signal (z-score),[11],-0.24
same,glycan array binding signal (z-score),[12],-0.248
same,glycan array binding signal (z-score),[13],-0.242
same,glycan array binding signal (z-score),[14],-0.226
same,glycan array binding signal (z-score),[15],-0.246
same,glycan array binding signal (z-score),[16],-0.23
same,glycan array binding signal (z-score),[17],1.29
same,glycan array binding signal (z-score),[18],-0.243
same,glycan array binding signal (z-score),[19],-0.243
same,glycan array binding signal (z-score),[20],-0.237
same,glycan array binding signal (z-score),[21],-0.066
same,glycan array binding signal (z-score),[22],-0.212
same,glycan array binding signal (z-score),[23],0.086
same,glycan array binding signal (z-score),[24],-0.232
same,glycan array binding signal (z-score),[25],6.07
same,glycan array binding signal (z-score),[26],10.1
same,glycan array binding signal (z-score),[27],1.1
same,glycan array binding signal (z-score),[28],4.5
same,glycan array binding signal (z-score),[29],8.68
same,glycan array binding signal (z-score),[30],4.81
